Screening data from PubChem BioAssay.
The list is not random: actives were taken first. Their share in the collection is about 1.6%.
Beta2AR agonist – human beta-2 adrenergic receptor agonism by FAP. 340,000 tested, 0.43% active. response, % (concentration not given with the values). P07550. AID 504454. Am2.2-beta2AR cells, FAP receptor internalization, flow cytometry;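 active means response above a set limit, near 3 SD of response in nonfluorescent compounds, cut at about 42% in these data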
Target sequence (P07550 whole entry, looked up): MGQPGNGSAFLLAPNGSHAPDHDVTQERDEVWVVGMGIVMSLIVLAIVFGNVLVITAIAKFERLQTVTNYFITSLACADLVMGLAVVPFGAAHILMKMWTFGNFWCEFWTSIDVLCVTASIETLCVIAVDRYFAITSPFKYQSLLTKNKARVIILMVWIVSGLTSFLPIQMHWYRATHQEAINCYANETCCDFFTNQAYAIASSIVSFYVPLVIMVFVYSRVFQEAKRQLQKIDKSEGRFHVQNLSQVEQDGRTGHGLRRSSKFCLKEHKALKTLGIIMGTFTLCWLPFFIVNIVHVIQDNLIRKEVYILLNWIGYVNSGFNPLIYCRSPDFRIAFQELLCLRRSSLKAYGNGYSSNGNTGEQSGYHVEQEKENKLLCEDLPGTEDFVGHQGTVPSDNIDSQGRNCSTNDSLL
dFosB activator – enhances mouse delta FosB homodimer DNA binding; activation, % at 25 µM; 340,000 tested, 0.99% active; purified delta FosB, TAMRA-CDK5 oligo fluorescence polarization; percent of positive-control signal above neutral wells; P13346;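 active means mean activation above about 17%, with every replicate also reaching it, limit read from the data, passing the limit was not always enough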
Dyrk1A ADPGlo – inhibitors of rat Dyrk1A kinase; Q63470; ADP-Glo luminescence, NFATc1 peptide; inhibition, % at 12.5 µM; 310,000 tested, 0.43% active; in the data active means inhibition above about 50%;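 further: plate controls were vehicle with enzyme for no effect and no enzyme for full effect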
Bfl-1 A1 inh – inhibitors of the anti-apoptotic protein A1, read as caspase activation; AID 2462; 330,000 tested, 0.066% active; caspase activation, % (concentration not given with the values); MEF A1-2A-BIM cells, Caspase-Glo 3/7 luminescence, 3 h; percent of clofoctol response, vehicle zero;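 active means over half of replicate activation scores above 10%, or exactly half above 10 with the replicate mean above 10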
B2AR ag CP1 – human beta-2 adrenergic receptor agonism, cherry pick. 1,100 tested, 25% active. percent response (surface receptor), % at 10 µM. shares compounds with Beta2AR agonist. Am2.2-beta2AR cells, FAP surface receptor, flow cytometry; active compounds read low;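 active means surface receptor percent response at or below 58%, roughly 3 SD from nonfluorescent compounds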
B2AR FAP counter – fluorescence artifact in beta-2AR agonist FAP counterscreen; AID 588765; calls only at 10 µM; Am2.2 cells, FAP fluorogen flow cytometry; active compounds read low; 1,100 tested, under 10 active; shares compounds with Beta2AR agonist;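 active means percent response below a set limit in fluorescence channel 1 and below 50% in channel 8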
* marks the source's active call; other numbers are inactive results; i = inactive; ? = inconclusive; . = no result given; + = active, no number.

SMILES	Beta2AR agonist	dFosB activator	Dyrk1A ADPGlo	Bfl-1 A1 inh	B2AR ag CP1	B2AR FAP counter
CCCCCCCC1c2c(c(C)c(C)oc2=O)Oc2c(C)c(C)oc(=O)c21	2	-3	3	0	.	.
NS(=O)(=O)c1ccc(CNC(=O)c2cc(-c3cccnc3)nc3ccc(Cl)cc23)cc1	2	15	-4	0	.	.
Cc1ccc(NC(=S)NNC(C)(C)C)cc1	1	-3	.	1	103	i
COc1ccc(NC(=O)C2CC(=O)N(CCc3ccc(Cl)cc3)C2)cc1 (stereo not drawn)	3	1	-11	0	.	.
COc1ccc(C(=O)c2c(C)c3ccccc3n2CC(O)CNC(C)C)cc1 (stereo not drawn)	44*	-12	1	0	120	i
CCOC(=O)c1cnc(SCC(=O)Nc2ccc(N3CCOCC3)c(Cl)c2)nc1N	-15	-4	1	1	.	.
CCOC(=S)SCc1cn2cccc(C)c2n1	-11	0	8	0	.	.
COc1cccc(OC)c1OCC(O)CN1CCN(c2ccccc2)CC1 (stereo not drawn)	48*	-10	-2	0	126	i
CC(Sc1nc(-c2ccccc2)cc(C(F)(F)F)n1)C(=O)N1CCOCC1 (stereo not drawn)	91*	-6	-2	0	14*	i
COc1ccccc1C(=O)Nc1ccc2c(c1)nc(CN1CCN(C(C)=O)CC1)n2C	53*	3	-6	0	113	i
Cn1nnnc1Sc1ncnc2scc(-c3ccc(Br)cc3)c12	68*	0	.	0	32*	i
CCc1ccc(C(=O)C[n+]2cccc3cc(OC)ccc32)cc1	1	2	4	1	.	.
O=C(COc1ccccc1Cl)Nc1cnn(Cc2ccccc2)c1	0	-9	-1	0	.	.
CC1(C)CC(=O)C(C(C2=C(O)CC(C)(C)CC2=O)c2cccc(O)c2)C(=O)C1 (stereo not drawn)	11	-1	1	1	.	.
Cc1ccc(S(=O)(=O)Nc2ccccc2N2CCCCC2)cc1	-3	-3	-1	1	.	.
O=C(Cn1ncc(Cl)c(Cl)c1=O)NC1CCCCC1	15	-4	-2	0	.	.
COc1ccc(OC)c(CCNC(=O)C2CCN(c3nnc(-n4cccc4)s3)CC2)c1	51*	-6	0	0	89	i
Cc1cc(N2CCN(C)CC2)ccc1NC(=O)c1c2c(nc3ccccc13)CCN(Cc1ccccc1)C2	51*	?	-4	0	11*	+
CCCN(C(=O)Cc1coc2cc(OC)ccc12)C1CCS(=O)(=O)C1 (stereo not drawn)	-5	0	2	1	.	.
